Data taken from PubChem BioAssay (Tox21).
Results filed as inconclusive are left out. Active and inactive are the calls of the source. Unless noted, the call rests on the fitted dose curve.

Assays:
[1] = Nuclear factor erythroid 2-related factor 2/antioxidant responsive element (Nrf2/ARE) small molecule agonists: qHTS cell viability counter screen in human keratinocytes (AID 1919968; active means well fitted curve in the direction sought with a large enough effect in the repeat runs; an effect the other way counts as inactive or inconclusive; further: nearly all actives have a fitted effect of over 55% in size)
Summary of the method: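 Fluorescence read-out from CellTiter-Fluor after 1 h at 37 C. Wells held HaCaT-derived ARE-luciferase reporter cells (1,500/well) treated 23 h with DMSO-dissolved compounds. Run in the same wells as the luciferase agonist read.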

[2] = Nuclear factor erythroid 2-related factor 2/antioxidant responsive element (Nrf2/ARE) small molecule agonists: luciferase reporter gene qHTS assay in human keratinocytes (AID 1919969); further: nearly all actives have a fitted effect of over 35% in size
[3] = biological target: Gonadotropin-releasing hormone receptor (Homo sapiens) (UniProt P30968); test: Human gonadotropin-releasing hormone receptor (GnRHR) small molecule agonists, calcium flux assay in GnRHR-HEK293 cells (AID 1920063); further: nearly all actives have a fitted effect of over 35% in size
Sequence of Gonadotropin-releasing hormone receptor (Homo sapiens) (P30968 whole entry, looked up): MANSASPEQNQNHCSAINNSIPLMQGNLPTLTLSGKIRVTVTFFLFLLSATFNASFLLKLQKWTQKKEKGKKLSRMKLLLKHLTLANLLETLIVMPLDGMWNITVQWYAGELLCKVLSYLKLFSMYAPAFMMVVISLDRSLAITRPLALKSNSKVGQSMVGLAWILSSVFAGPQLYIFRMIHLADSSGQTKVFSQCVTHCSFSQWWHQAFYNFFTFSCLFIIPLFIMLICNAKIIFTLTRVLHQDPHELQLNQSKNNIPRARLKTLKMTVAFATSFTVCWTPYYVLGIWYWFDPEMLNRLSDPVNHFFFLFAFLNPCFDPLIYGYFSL
Summary of the method: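 Calcium-dye fluorescence, Ex/Em=480/540, recorded every 1 sec over 3 min after compound addition to GnRHR-HEK293 cells. Cells had been seeded 18 hours earlier and dye-loaded for 1 hour at 37 C. Fifteen concentrations, triplicates.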

[4] = biological target: KiSS-1 receptor (Homo sapiens) (UniProt Q969F8); test: Human kisspeptin (KISS1R) small molecule agonists, calcium flux assay in KISS1R-HEK293 cells (AID 1920064; active means well fitted curve in the direction sought with a large enough effect in the repeat runs; an effect the other way counts as inactive or inconclusive)
Sequence of KiSS-1 receptor (Homo sapiens) (Q969F8 whole entry, looked up): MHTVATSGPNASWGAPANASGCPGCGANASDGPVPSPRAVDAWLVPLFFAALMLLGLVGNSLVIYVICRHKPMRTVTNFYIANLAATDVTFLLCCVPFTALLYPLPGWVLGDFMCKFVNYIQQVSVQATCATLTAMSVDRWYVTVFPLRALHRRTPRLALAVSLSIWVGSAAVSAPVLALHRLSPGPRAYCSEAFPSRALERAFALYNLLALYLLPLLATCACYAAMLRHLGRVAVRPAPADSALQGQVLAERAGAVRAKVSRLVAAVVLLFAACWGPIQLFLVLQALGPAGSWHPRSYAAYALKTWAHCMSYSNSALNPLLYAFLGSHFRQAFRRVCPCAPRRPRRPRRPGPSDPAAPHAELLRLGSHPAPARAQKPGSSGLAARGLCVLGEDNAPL
Summary of the method: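 Calcium flux read-out: kinetic fluorescence at Ex/Em=480/540, 1 s intervals over 3 min, after pin-tool compound addition to dye-loaded KISS1R-HEK293 cells. Fifteen concentrations, triplicates.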

[5] = G protein-coupled receptor (GPCR) small molecule agonists, calcium flux assay: HEK293 wild type cell line counter screen (AID 1920065)
Summary of the method: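 Agonist mode; 18 h seeding at 37 C, 1 h dye load at 37 C; compounds pinned from DMSO, ATP as positive control; kinetic fluorescence 480/540 nm, 3 min, 1 s reads; 15 concentrations, triplicate.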

[6] = p53 small molecule agonists, cell-based qHTS assay with human liver microsomes (AID 1963577)
Summary of the method: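 Compounds act here after metabolic activation: human liver microsomes and NADPH, both at 0.5 mg/mL final, were co-added to p53RE-bla cells. Incubation ran 16 h at 37 C, followed by LiveBLAzer detection.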

[7] = p53 small molecule agonists, cell-based qHTS assay with rat liver microsomes (AID 1963578)
Summary of the method: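 Read-out is beta-lactamase reporter fluorescence (LiveBLAzer, 2 h, room temperature, dark) in p53RE-bla cells treated 16 h at 37 C with compound, rat liver microsomes and NADPH, both 0.5 mg/mL final.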

[8] = p53 small molecule agonists, cell-based qHTS assay with human liver microsomes: qHTS cell viability counter screen (AID 1963579); further: nearly all actives have a fitted effect of over 45% in size
Summary of the method: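 Cells carrying the p53 response-element beta-lactamase reporter are treated for 16 h at 37 C with test compounds in the presence of human liver microsomes and NADPH (both 0.5 mg/mL final); ATP-based CellTiter-Glo luminescence then reports viability.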

[9] = p53 small molecule agonists, cell-based qHTS assay with rat liver microsomes: qHTS cell viability counter screen (AID 1963580); further: nearly all actives have a fitted effect of over 45% in size
Summary of the method: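 Luminescent ATP readout (CellTiter-Glo, 30 min at room temperature) reports viability of p53RE-bla HCT-116 cells after 16 h at 37 C with test compounds under metabolic activation by rat liver microsomes and NADPH at 0.5 mg/mL final each.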

[10] = p53 small molecule agonists, cell-based qHTS assay: qHTS cell viability counter screen (AID 1963581); further: nearly all actives have a fitted effect of over 45% in size
Summary of the method: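 Cytotoxicity read-out: ATP-based luminescence (CellTiter-Glo, 30 min RT) measured in the same wells as the p53 reporter assay, HCT-116 p53RE-bla cells, 16 h compound exposure at 37 C.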

[11] = p53 small molecule agonists, cell-based qHTS assay (AID 1963582; active means well fitted activation curve with a large enough effect in the signal ratio in the repeat runs, not every such curve was filed as active; the % refers to the signal ratio)
Summary of the method: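 Fluorescence intensity read-out of a beta-lactamase reporter under a p53 response element. Cells were exposed to DMSO-dissolved compounds for 16 h at 37 C, then developed with FRET substrate for 2 h at RT.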

[12] = biological target: 5-hydroxytryptamine receptor 2A (Homo sapiens) (UniProt P28223); test: 5-hydroxytryptamine receptor 2A (HTR2A) small molecule antagonists, cell-based qHTS assay (AID 1963586); further: nearly all actives have a fitted effect of over 45% in size
Sequence of 5-hydroxytryptamine receptor 2A (Homo sapiens) (P28223 whole entry, looked up): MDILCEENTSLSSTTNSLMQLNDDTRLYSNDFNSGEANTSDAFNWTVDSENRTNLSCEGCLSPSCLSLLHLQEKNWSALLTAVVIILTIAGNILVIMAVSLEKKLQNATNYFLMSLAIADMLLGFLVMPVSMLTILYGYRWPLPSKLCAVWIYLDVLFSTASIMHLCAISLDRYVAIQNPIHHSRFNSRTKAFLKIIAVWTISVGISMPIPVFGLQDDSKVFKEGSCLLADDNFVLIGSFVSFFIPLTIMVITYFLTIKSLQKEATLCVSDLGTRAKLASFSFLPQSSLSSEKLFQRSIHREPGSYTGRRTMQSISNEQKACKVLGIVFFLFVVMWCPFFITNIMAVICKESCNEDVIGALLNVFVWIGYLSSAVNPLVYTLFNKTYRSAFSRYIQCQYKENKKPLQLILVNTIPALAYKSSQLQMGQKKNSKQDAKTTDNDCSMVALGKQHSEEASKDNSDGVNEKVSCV
Summary of the method: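 CHO cells stably expressing human HTR2A were plated for 18 h at 37 C, then loaded with calcium dye for 1 h. Compounds were preincubated 5 min at room temperature before DOI (4 nM solution) was added. Kinetic fluorescence was read for 3 min.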

[13] = biological target: 5-hydroxytryptamine receptor 2A (Homo sapiens) (UniProt P28223); test: 5-hydroxytryptamine receptor 2A (HTR2A) small molecule agonists, cell-based qHTS assay (AID 1963587); further: nearly all actives have a fitted effect of over 30% in size
Summary of the method: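 HTR2A-CHO cells, plated 18 h at 37 C/5% CO2, dye-loaded 1 h at 37 C; compounds in DMSO added by pin tool (agonist mode). Intracellular calcium flux read as kinetic fluorescence on FDSS over 2 min at 1 s intervals.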

[14] = biological target: Muscarinic acetylcholine receptor M1 (Homo sapiens) (UniProt P11229); test: Cholinergic receptor muscarinic 1 (CHRM1) small molecule agonists, cell-based qHTS assay (AID 1963589); further: nearly all actives have a fitted effect of over 35% in size
Sequence of Muscarinic acetylcholine receptor M1 (Homo sapiens) (P11229 whole entry, looked up): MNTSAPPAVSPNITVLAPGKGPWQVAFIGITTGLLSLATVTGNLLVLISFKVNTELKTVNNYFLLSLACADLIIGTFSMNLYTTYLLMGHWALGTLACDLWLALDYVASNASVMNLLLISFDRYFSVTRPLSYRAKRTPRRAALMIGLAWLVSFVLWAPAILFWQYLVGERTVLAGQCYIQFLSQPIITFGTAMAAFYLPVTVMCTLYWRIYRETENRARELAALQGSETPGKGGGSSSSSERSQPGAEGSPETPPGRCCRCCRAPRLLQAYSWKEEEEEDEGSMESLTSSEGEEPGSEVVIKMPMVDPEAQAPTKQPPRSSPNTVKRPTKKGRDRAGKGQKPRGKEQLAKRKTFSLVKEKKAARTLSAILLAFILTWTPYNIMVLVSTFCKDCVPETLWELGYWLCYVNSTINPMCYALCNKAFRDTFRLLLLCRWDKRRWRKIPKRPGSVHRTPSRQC
Summary of the method: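 Calcium flux read-out: kinetic fluorescence at 1 sec intervals after pin-tool compound addition to dye-loaded CHRM1-CHO cells (human M1). Agonist mode; 15 concentrations tested in triplicate independent runs.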

[15] = cAMP Responsive Elements (CRE) small molecule agonists, cell-based qHTS assay (AID 1963590)
Summary of the method: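 Beta-lactamase reporter readout: LiveBLAzer B/G FRET substrate, 2 h at room temperature, added after 3 h compound treatment of CRE-bla HEK 293T cells at 37 C/5% CO2.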

[16] = cAMP Responsive Elements (CRE) small molecule antagonists, cell-based qHTS assay (AID 1963591; active means well fitted inhibition curve with a large enough effect in the signal ratio in the repeat runs, not every such curve was filed as active; the % refers to the signal ratio)
Summary of the method: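 HEK293T CRE-bla; 18 h preincubation; compound pin-transfer; NKH477 0.25 uM final, 3 h, 37 C; LiveBLAzer FRET substrate 2 h RT.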

[17] = biological target: Beta-2 adrenergic receptor (Homo sapiens) (UniProt P07550); test: Adrenergic beta2 receptor (ADRB2) small molecule antagonists, cell-based qHTS assay (AID 1963592); further: series mostly up to about 92 µM; nearly all actives have a fitted effect of over 50% in size
Sequence of Beta-2 adrenergic receptor (Homo sapiens) (P07550 whole entry, looked up): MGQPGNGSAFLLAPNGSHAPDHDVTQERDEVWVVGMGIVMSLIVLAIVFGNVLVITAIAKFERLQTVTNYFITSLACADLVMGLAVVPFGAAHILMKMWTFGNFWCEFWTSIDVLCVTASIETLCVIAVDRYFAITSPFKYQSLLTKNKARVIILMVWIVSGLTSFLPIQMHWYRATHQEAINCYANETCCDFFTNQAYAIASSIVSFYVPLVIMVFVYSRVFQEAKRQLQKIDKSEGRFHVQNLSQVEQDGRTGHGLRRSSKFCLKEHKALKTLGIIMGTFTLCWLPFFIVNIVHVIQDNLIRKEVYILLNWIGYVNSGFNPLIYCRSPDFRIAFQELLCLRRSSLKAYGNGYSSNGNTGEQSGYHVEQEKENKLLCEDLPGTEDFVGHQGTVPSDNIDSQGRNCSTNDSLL
Summary of the method: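 Assay format: CHO-ADRB2 cells, 18-20hr seeding at 37C/5% CO2, then compound plus 1nM isoproterenol agonist mix for 0.5hr RT. Homogeneous time-resolved fluorescence cAMP detection after 1hr, expressed as 665/615 nm ratio.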

[18] = biological target: D(2) dopamine receptor (Homo sapiens) (UniProt P14416); test: Dopamine D2 receptor (DRD2) small molecule agonists, cell-based qHTS assay (AID 1963594); further: nearly all actives have a fitted effect of over 35% in size
Sequence of D(2) dopamine receptor (Homo sapiens) (P14416 whole entry, looked up): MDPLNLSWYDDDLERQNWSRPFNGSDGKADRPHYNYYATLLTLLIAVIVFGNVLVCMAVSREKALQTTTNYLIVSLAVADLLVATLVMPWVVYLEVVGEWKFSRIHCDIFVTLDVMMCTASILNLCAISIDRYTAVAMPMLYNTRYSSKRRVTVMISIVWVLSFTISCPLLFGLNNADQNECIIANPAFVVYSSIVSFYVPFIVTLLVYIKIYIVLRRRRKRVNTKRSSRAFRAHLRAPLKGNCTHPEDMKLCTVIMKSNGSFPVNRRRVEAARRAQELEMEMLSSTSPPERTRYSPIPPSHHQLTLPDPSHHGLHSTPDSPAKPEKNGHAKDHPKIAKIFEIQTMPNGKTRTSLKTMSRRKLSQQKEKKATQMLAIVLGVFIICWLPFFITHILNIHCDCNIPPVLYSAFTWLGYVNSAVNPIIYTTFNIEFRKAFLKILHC
Summary of the method: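 HEK293 cells stably expressing DRD2 were cultured 24 h at 37 C, then given Ro20-1724 (0.1 mM final) and compounds for 10 min at room temperature. NKH477 (200nM) was then added for 30 min. cAMP was read by HTRF.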

[19] = biological target: D(2) dopamine receptor (Homo sapiens) (UniProt P14416); test: Dopamine D2 receptor (DRD2) small molecule antagonists, cell-based qHTS assay (AID 1963595; active means well fitted inhibition curve with a large enough effect in the signal ratio in the repeat runs, with a control signal flat; the % refers to the signal ratio)
Summary of the method: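 HTRF cAMP read-out at 665 and 620 nm emission (340 nm excitation). Antagonist mode: compounds were tested against 12 nM quinpirole in DRD2-HEK293 cells, with 200 nM NKH477 raising cAMP and 0.1 mM Ro20-1724 blocking its breakdown.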

Measured: Potency

CC1(C)CC(N)CC(C)(C)N1
inactive: all assays above

Cc1occc1C(=O)Nc1ccc(C(=O)N2CCC(F)(F)/C(=C\C(=O)N3CCC(N4CCCCC4)CC3)c3ccccc32)cc1
not listed: [18]
inactive: all other assays above

CCOC(=O)CC
not listed: [16]
inactive: all other assays above

CC(=O)SC[C@@H](Cc1ccccc1)C(=O)NCC(=O)OCc1ccccc1
not listed: [16]
inactive: all other assays above

CCc1cccc(CC)c1
inactive: all assays above

CCN(CC)c1cccc(C)c1
not listed: [19]
inactive: all other assays above

O=C(c1ccccc1)c1cccc(O)c1
not listed: [16]
inactive: all other assays above

CC[N+](CC)(CCNC(=O)C(=O)NCC[N+](CC)(CC)Cc1ccccc1Cl)Cc1ccccc1Cl
inactive: all assays above

C/C=C(\C)C(=O)OCC/C=C\CC
inactive: all assays above

C=C1C[C@@]23CC[C@H]4[C@@](C)(CCC[C@@]4(C)C(=O)O[C@@H]4O[C@H](CO)[C@@H](O)[C@H](O)[C@H]4O)[C@@H]2CC[C@]1(O[C@@H]1O[C@H](CO)[C@@H](O)[C@H](O[C@@H]2O[C@H](CO)[C@@H](O)[C@H](O)[C@H]2O)[C@H]1O[C@@H]1O[C@H](CO)[C@@H](O)[C@H](O)[C@H]1O)C3
inactive: all assays above

CCC1C(=O)OCC1Cc1cncn1C (stereo not drawn)
not listed: [14] | [19]
inactive: all other assays above

CC(=O)Nc1ccc(C)cc1C
inactive: all assays above

CC(C)c1cc(C(C)C)cc(C(C)C)c1
inactive: all assays above

CC(c1cc(C(C)(C)C)cc(C(C)(C)C)c1O)c1cc(C(C)(C)C)cc(C(C)(C)C)c1O
not listed: [14]
inactive: all other assays above
